Test results published in PubChem BioAssay (NCI).
This is part of a sample that, as a whole, favours compounds with a hit. Of some 83,000 tested, about 20% had one in any assay.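 Percent growth is the endpoint: 0 to 100 indicates growth inhibition (40 means 60% inhibition), 0 means no net growth, and negative values indicate cell death.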 Unmarked numbers belong to inactive results. Calls of active or inactive are those of the source. Rule for the calls: active = growth percent below 10; inactive = the rest.

What was measured:
Experiment in all cases: NCI-60 one-dose screen, 48 h (100 = growth as untreated, 0 = no growth, -100 = all killed)
Conditions in all cases: 10 µM unless noted
SK-MEL-2 melanoma = system: SK-MEL-2 melanoma
EKVX NSCLC = system: EKVX NSCLC
SN12C renal = system: SN12C renal
UO-31 renal = system: UO-31 renal
TK-10 renal = system: TK-10 renal
ACHN renal = system: ACHN renal
CAKI-1 renal = system: CAKI-1 renal
A498 renal = system: A498 renal
CCRF-CEM leukemia = system: CCRF-CEM leukemia
MOLT-4 leukemia = system: MOLT-4 leukemia
SR leukemia = system: SR leukemia
RPMI-8226 leukemia = system: RPMI-8226 leukemia
OVCAR-8 ovarian = system: OVCAR-8 ovarian
OVCAR-5 ovarian = system: OVCAR-5 ovarian
OVCAR-4 ovarian = system: OVCAR-4 ovarian
SK-OV-3 ovarian = system: SK-OV-3 ovarian
IGROV1 ovarian = system: IGROV1 ovarian
OVCAR-3 ovarian = system: OVCAR-3 ovarian
HS 578T breast = system: HS 578T breast
NCI/ADR-RES ovarian = system: NCI/ADR-RES ovarian

Row | SMILES | growth (SK-MEL-2 melanoma) | growth (EKVX NSCLC) | growth (SN12C renal) | growth (UO-31 renal) | growth (TK-10 renal) | growth (ACHN renal) | growth (CAKI-1 renal) | growth (A498 renal) | growth (CCRF-CEM leukemia) | growth (MOLT-4 leukemia) | growth (SR leukemia) | growth (RPMI-8226 leukemia) | growth (OVCAR-8 ovarian) | growth (OVCAR-5 ovarian) | growth (OVCAR-4 ovarian) | growth (SK-OV-3 ovarian) | growth (IGROV1 ovarian) | growth (OVCAR-3 ovarian) | growth (HS 578T breast) | growth (NCI/ADR-RES ovarian)
1 | Cc1c2cnccc2c(C)c2c1c1cc(C3OCCCO3)ccc1n2C | -67.5% (active) | 3.53% (active) | -10.2% (active) | -7.3% (active) | -14.5% (active) | -12.1% (active) | 8.13% (active) | -56.6% (active) | -6.77% (active) | -4.85% (active) | 4.22% (active) | -21.6% (active) | 6.68% (active) | -3.71% (active) | -2.47% (active) | -6.97% (active) | 2% (active) | 0.203% (active) | -3.27% (active) | -9.92% (active)
2 | COC(c1ccc2ccccc2c1)C(C)C(F)F (stereo not given) | 97.8% | 100% | 98.2% | 90.6% | 86.4% | 100% | 95.9% | 99.7% | 62.2% | 99.3% | 92% | 98.8% | 99.4% | 95.5% | 109% | 87.5% | 100% | 114% | 116% | 107%
3 | COc1ccc(Cc2cnc(NC(=O)c3sc4ccccc4c3Cl)s2)cc1 | 43.9% | 40.8% | 28.7% | 48.4% | 63.1% | 41.3% | 41.9% | 21.3% | 21% | 14.8% | 9.94% (active) | 28.3% | 18.7% | 48.4% | 60.5% | 33.9% | 25.9% | -8.48% (active) | 8.78% (active) | 6.4% (active)
4 | CCCCN1C(=O)/C(=c2\sc3n(c2=O)NC2C(N=3)N(CC)C(=O)N2CC)c2ccccc21 (stereo not given) | 59.1% | 67.9% | 50.5% | 40.1% | 83.8% | 48.4% | 30.3% | 42.3% | 26.1% | 43.6% | 24.5% | 60.2% | 36.2% | 48.4% | 50.8% | 77.2% | 47% | 0.018% (active) | 40.2% | 20.5%
5 | N#Cc1c(Nc2ccc(F)cc2)n[nH]c1-c1cccs1 | 117% | 92.6% | 89.5% | 74.1% | 135% | 88.4% | 88.9% | 103% | 100% | 103% | 107% | 97.3% | 105% | 100% | 92% | 115% | 71.8% | 109% | 101% | 100%
6 | CC(C)(C)c1cc(C=Nc2cccc(C(F)(F)F)c2)c(O)c(C(C)(C)C)c1 | 102% | 107% | 98.8% | 80.7% | 84.8% | 111% | 90.4% | 108% | 62.5% | 85.3% | 77.7% | 74.5% | 88.1% | 105% | 97.3% | 100% | 105% | 95% | 102% | 99.9%
7 | CC1=C(C(=O)n2c3ccccc3c3ccccc32)C(c2cccc([N+](=O)[O-])c2)C(C(=O)n2c3ccccc3c3ccccc32)=C(C)N1 | 102% | 102% | 99.9% | 71.4% | 104% | 93.4% | 77.5% | 93.1% | 88.7% | 83.1% | 68.5% | 93.4% | 99.4% | 99.2% | 103% | 97.7% | 98.4% | 100% | 96.5% | 98.7%
8 | COc1cc(C2=NN(C(C)=O)C(c3ccc(N(C)C)cc3)C2)cc(OC)c1OC (stereo not given) | 90% | 94.7% | 86.4% | 79.6% | 109% | 91.8% | 15.3% | 76% | 14.6% | 80.8% | 83.9% | 99.1% | 95.3% | 82.3% | 96.7% | 110% | 76.7% | 124% | 84.7% | 99.2%
9 | COc1cc(/C=C/c2cc(/C=C/c3ccc(O)c(OC)c3)n(C(=O)Nc3ccc(F)cc3)n2)ccc1O | -27.1% (active) | 26.9% | 17.9% | 14% | 38.1% | 20.2% | -7.81% (active) | 31.5% | 6.82% (active) | -3.56% (active) | 2.53% (active) | 3.32% (active) | 0.475% (active) | 31.3% | 35.5% | -18.7% (active) | 17.4% | 3.89% (active) | 20% | 27.9%
10 | C#CCn1cnc2c(Nc3cccc(NC(=O)CCl)c3)ncnc21 | 46% | 45.3% | 31.2% | 46.7% | 76.9% | 23.4% | 29.9% | 78.7% | 4.81% (active) | 4.44% (active) | 9.78% (active) | 10.4% | 50% | 43.7% | 26.9% | 49.6% | 7.54% (active) | 31.6% | 50% | 49.1%
11 | N=c1c2c(=N)n3c(nc2nc2n1-c1ccccc1Sc1ccccc1-2)sc1cc(Cl)ccc13 | -2.45% (active) | 13.8% | 25% | 7.88% (active) | 33.6% | 18.2% | 8.56% (active) | 0.653% (active) | 37.7% | 48.4% | 25.9% | 14.5% | 26.5% | 92.2% | 8.65% (active) | 49.6% | 38.7% | 7.88% (active) | 32% | 30.1%
12 | CC[C@H](Nc1nc(N)nc(C)c1C#N)c1nc2cccc(NCCCCCC(=O)NO)c2c(=O)n1-c1ccccc1 | 76.1% | 75% | 46.3% | 30.1% | 33.2% | 51.9% | 35.9% | -29.5% (active) | 43.3% | 30.7% | 67.9% | 62% | 68.5% | 44.2% | 76.1% | 53.1% | 9.52% (active) | 40.8% | 13.2% | 96.2%
13 | CCCCCn1sc(=O)n(Cc2ccc(CNC(=O)OCc3ccc4c(Cl)cc(Cl)c(O)c4n3)cc2)c1=O | 90.1% | 86% | 51.4% | 11.6% | 68.8% | 28.9% | 55% | 80.7% | 34.4% | 31.8% | 64.3% | 60.6% | 42.3% | 90% | 66.4% | 96% | 53.5% | 69.8% | 70.9% | 9.85% (active)
14 | CCn1cc(C2=C(c3cn(C)c4ncccc34)C(=O)NC2=O)c2cccnc21 | 84.8% | 54.6% | 68.5% | 50% | 69.4% | 74.7% | 61.6% | -2.35% (active) | 65.8% | 81.9% | 59.4% | 85.2% | 82.5% | 102% | 69.3% | 41.6% | 64.5% | 64.7% | 32% | 78.2%
15 | CC(C)=CC(=O)N[C@@H]1CC2CCC3C(CC[C@@]4(C)C3CC[C@@H]4C(C)N(C)C)[C@@]2(C)C[C@@H]1O (stereo not given in full) | 124% | 32.9% | 71.3% | 10.1% | 84.5% | 69.6% | 76.6% | 67.2% | 30% | -7.31% (active) | -39.8% (active) | -2.36% (active) | 81.8% | 81.4% | 11.5% | 81.3% | 61.9% | 46.5% | 59.7% | 52.5%
